According to PubChem BioAssay AID1304 (The Scripps Research Institute Molecular Screening Center, 2008):
Where “and” joins values, the source holds several entries; their conditions need not be identical. Identical values can stand only once. Among all 220,000 compounds or so, about 800 (0.36%) were called active. Cut-off read from the data, not from the text of the source: active = activation above about 33% (passing the limit was not always enough); inactive = the rest. Only a selection was taken, and actives are over-represented in it overall.

target: Neuropeptide Y receptor type 1 (Homo sapiens) (UniProt P25929); test: NPY-Y1 receptor potentiators or agonists, primary screen, cell-based (AID 1304); conditions: NPY-Y1 expressing cells, potentiator/agonist activation; at 3.6 µM; hits give high values;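 note: cells stimulated with NPY at EC10 then isoproterenol at EC100; 0% = low agonist plus stimulus and 100% = saturating agonist plus stimulus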
Sequence (P25929 whole entry, looked up): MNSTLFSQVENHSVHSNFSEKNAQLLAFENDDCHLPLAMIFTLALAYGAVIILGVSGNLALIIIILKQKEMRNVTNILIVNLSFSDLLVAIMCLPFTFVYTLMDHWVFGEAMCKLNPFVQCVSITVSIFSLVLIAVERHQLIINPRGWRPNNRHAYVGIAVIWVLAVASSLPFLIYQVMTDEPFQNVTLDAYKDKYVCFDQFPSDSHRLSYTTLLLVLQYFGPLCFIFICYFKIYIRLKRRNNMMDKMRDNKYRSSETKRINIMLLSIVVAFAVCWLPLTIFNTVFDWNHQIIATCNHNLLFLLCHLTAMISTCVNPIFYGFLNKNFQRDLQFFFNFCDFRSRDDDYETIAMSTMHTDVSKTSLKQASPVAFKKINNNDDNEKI

SMILES	activation
Nc1nc(O)c(CC(=O)O)s1	-3.67% (inactive)
Cc1nccn1CC(=O)N/N=C/c1ccc(O)c(O)c1	2.53% (inactive)
COCCCNC(=S)N1CCCC(c2nc3cc(C)c(C)cc3[nH]2)C1 (stereo not given)	8.07% (inactive)
NC(=O)C1(N2CCCCC2)CCN(C(=O)c2ccc(C#Cc3ccccc3)o2)CC1	62.8% (active)
COc1ccccc1OCCNCC(O)COc1cccc2[nH]c3ccccc3c12 (stereo not given)	107% (active) and 106% (active)
O=C(NC1CCN(Cc2ccccc2)CC1)c1ccc(Oc2cc(Cl)cc(Cl)c2)o1	2.83% (inactive)
CC(C)(C)C(=O)NNC(=O)c1ccc(Oc2cc(Cl)cc(Cl)c2)o1	-7.64% (inactive)
O=C(Nc1ccccc1)C1CC(=O)n2c(nc3ccccc32)N1 (stereo not given)	16.2% (inactive)
Cc1noc(COc2ccccc2OCc2onc(C)c2Cl)c1Cl	-31.2% (inactive)
CC1=C/C(=N\OS(=O)(=O)c2ccccc2)C=CC1=O	44.8% (active)
Cc1ccccc1-n1nnc2c(=O)oc3ccccc3c21	65.8% (active)
CN(c1ccccc1)S(=O)(=O)c1cccc(NC(=O)Cc2c(F)cccc2Cl)c1	-12% (inactive)
CCCCCCCCc1c(O)nc(-n2[nH]c(C)c(CCO)c2=O)[nH]c1=O	11.5% (inactive)
O=C(Nc1cccc(S(=O)(=O)Nc2ccc(Cl)cc2)c1)c1ccc2c(c1)OCCO2	43.8% (active)
COc1ccc(C(=O)NCC(=O)N/N=C/c2ccc([N+](=O)[O-])s2)cc1OC	6.89% (inactive)
CCOC(=O)C1(CC2CCCCO2)CCN(Cc2nc(-c3cccs3)oc2C)CC1 (stereo not given)	1.86% (inactive)
COc1ccccc1C(c1nnnn1CC1CCCO1)N1CCN(c2ccccc2)CC1 (stereo not given)	12.6% (inactive)
O=C(Nc1cccc(S(=O)(=O)N2CCCCC2)c1)c1ccc2c(c1)OCO2	-8.28% (inactive)
COc1ccc(C(=O)OCC(=O)NC(=O)CCSc2ccccc2)cc1	-33.3% (inactive)
Fc1ccc(-c2csc(-c3ccc(C4SCCS4)cc3)n2)cc1F	-5.29% (inactive)
CCOC(=O)C1CCN(C(=O)Nc2ccc(C)c(Cl)c2)CC1	2.62% (inactive)
CC(=O)c1sc(NC(=O)c2ccc(C)cc2)nc1C	5.15% (inactive)
NC(=O)C1(N2CCCCC2)CCN(C(=S)Nc2ccc(Cl)cc2)CC1	-0.45% (inactive)
COc1ccc(/C=N/NC(=O)Nc2ccc3nsnc3c2)c(OC)c1	7.9% (inactive)

SMILES	activation
CC(=O)c1cccc(NC(=O)Nc2ccc(C)cc2)c1	-1.32% (inactive)
COC(=O)c1cc(S(=O)(=O)N2CCC(C(N)=O)CC2)oc1C	-1.47% (inactive)
COc1ccc(CCn2ccc(O)c(Cc3ccc(Cl)cc3Cl)c2=O)cc1OC	-7.77% (inactive)
CCC(CC)C(=O)N1CCN(c2cccc(C)c2C)CC1	-14.7% (inactive)
CCOc1ccc2c(=O)c(-c3ccc4c(c3)OCCCO4)c(C)oc2c1	2.42% (inactive)
COc1cc(C(=O)Nc2cc(C(F)(F)F)ccc2N2CCOCC2)ccc1O	-20.3% (inactive)
O=C(O)C1CCN(c2ccc([N+](=O)[O-])cc2[N+](=O)[O-])CC1	-10.1% (inactive)
COCCCNC(NC(=O)c1ccc(OC)cc1)C(Cl)(Cl)Cl (stereo not given)	15.6% (inactive)
CCOC(=O)C1(S(=O)(=O)c2ccccc2)CCN(Cc2ccccc2)CC1	3.32% (inactive)
CC(=O)NCC(O)c1ccc([N+](=O)[O-])cc1 (stereo not given)	-3.81% (inactive)
Cc1ccc(NC(=S)N2CCCC(c3ccccc3)=N2)cc1	-12% (inactive)
Cc1cc(C)nc(NC(=O)Nc2ccccc2C(F)(F)F)n1	-11.5% (inactive)
O=C(CCCN1C(=O)c2ccccc2C1=O)Oc1ccc(Cl)cc1	-9.31% (inactive)
O=C(NCCCNc1ccc([N+](=O)[O-])cc1Cl)c1ccccc1F	-0.79% (inactive)
COc1cccc2sc(N(CCCN(C)C)C(=O)C(c3ccccc3)c3ccccc3)nc12	103% (active)
Cc1cc(C)c(NC(=O)C[N+](C)(C)CC(O)COc2cccc3ccccc23)c(C)c1 (stereo not given)	86.4% (active)
CCOC(=O)CN(C(=O)COc1nc(-c2ccccc2)cc(C)c1C#N)c1ccc(F)cc1	-29.2% (inactive)
O=C(CN1C(=O)CC(c2ccccc2)S(=O)(=O)c2ccccc21)NC1CCCC1 (stereo not given)	-1.33% (inactive)
Cc1ccccc1Nc1c(-c2ccccc2)nc2ncccn12	46.3% (inactive)
CCCCCCCCCCCCN1C(=O)CSC1c1cccnc1 (stereo not given)	5.01% (inactive)
CC(NS(=O)(=O)c1ccccc1)c1n[nH]c(=S)n1-c1ccccc1 (stereo not given)	30% (inactive)
CCOC(=O)/C(N=Nc1cc(C(=O)O)cc(C(=O)O)c1)=C(\O)CCl	-8% (inactive)
COc1cccc2cc(S(=O)(=O)c3ccc(C)cc3)/c(=N/NS(=O)(=O)c3ccc(C)cc3)oc12	2.71% (inactive)
O=C(Nc1ccccc1C(F)(F)F)c1cc(-c2ccc(O)cc2)on1	42.6% (active)

SMILES	activation
O=C(O)C1C2C=CC(O2)C1C(=O)NCCc1cccc(Cl)c1 (stereo not given)	1.36% (inactive)
OC(COCc1ccco1)CN1CCN(c2ccccc2)CC1 (stereo not given)	9.46% (inactive)
OC(COCC1COc2ccccc2O1)CN1CCN(c2ccc(F)cc2)CC1 (stereo not given)	74.5% (active)
Cc1ccc(N(CC(=O)Nc2cccc(N(C)S(C)(=O)=O)c2)S(C)(=O)=O)cc1	25.3% (inactive)
Cc1nccn1CCC1CCCCN1C(=O)CCc1nnc(-c2ccsc2)o1 (stereo not given)	5.94% (inactive)
Cc1cc(C)cc(OCC(=O)NCc2cc(C)nc3ccccc23)c1	0.39% (inactive)
O=c1c(/C=N/O)coc2ccc(Cl)cc12	19.5% (inactive)
CC(=O)Nc1ccc(S(=O)(=O)NCCc2ccccc2)cc1	-20.2% (inactive)
CCOc1ccc(C(=O)NC(=S)Nc2ccc(NC(=O)C(C)C)cc2)cc1[N+](=O)[O-]	-12.8% (inactive)
Cc1ccc(NC(=O)/C(=C/c2ccc([N+](=O)[O-])cc2)NC(=O)c2ccccc2)cc1	30.3% (inactive)
O=C(NCCCN1CCN(Cc2ccccc2)CC1)C1CCN(S(=O)(=O)N2CCCC2)CC1	-28.8% (inactive)
COC(=O)c1ccc(NC(=O)CN(c2ccc(C)cc2)S(=O)(=O)c2c(C)n[nH]c2C)cc1	38.8% (active)
Cc1ccc(C)c(Cn2cnc3c(oc4ccccc43)c2=O)c1	-12.5% (inactive)
CC1CCN(C2=NC(=O)/C(=C/c3cn[nH]c3-c3ccccc3)S2)CC1	1.73% (inactive)
O=C(/C=C/c1ccc(OCc2c(F)cccc2Cl)cc1)N1CCOCC1	-15.1% (inactive)
O=C(Nc1ccc(F)cc1F)N1CCCN(CCOc2ccccc2)CC1	4.67% (inactive)
O=C(Nc1ccc2c(c1)CCC2)c1cccc(S(=O)(=O)N2CCN(c3ccc(F)cc3)CC2)c1	24.4% (inactive)
CCN(CC)CCNC(=O)C1c2ccccc2C(=O)N(C)C1c1cn(C)c2ccccc12 (stereo not given)	10.4% (inactive)
CCOc1ncccc1C(=O)N(C)CC(=O)Nc1ccc(F)cc1	-13.4% (inactive)
CC(C)(C)N(Cc1ccccc1)C(=O)COC(=O)CCc1c[nH]c2ccccc12	-4.21% (inactive)
CCOC(=O)c1[nH]ncc1CN1CCCC(C(=O)c2ccc(OC)cc2C)C1 (stereo not given)	-0.54% (inactive)
Cc1nnc(SCC2=C(C(=O)O)N3C(=O)C(NC(=O)Cn4nc(C)c(Cl)c4C)C3SC2)s1 (stereo not given)	-9.62% (inactive)
CCCc1nc2oc3c(=O)[nH]cnc3c2c2c1COC(C)(C)C2	8.17% (inactive)
COc1cc(N2C(=O)CC3(CCCC3)CC2=O)cc(OC)c1OC	-14.9% (inactive)

SMILES	activation
Cc1ccc(NC(=O)CC(=O)Nc2ccc(C)cc2)cc1	-0.47% (inactive)
NC(=O)CC[C@@H]1NC(=O)[C@H](CO)NC(=O)c2cc([N+](=O)[O-])cc(I)c2NCC[C@@H](C(N)=O)NC1=O	-22.3% (inactive)
COC(=O)c1sccc1NC(=S)Nc1ccc(C)cc1	-0.64% (inactive)
CC(=O)N1CC[n+]2c(-c3ccc([N+](=O)[O-])cc3)csc21	13.5% (inactive)
Cc1cc([N+](=O)[O-])c(NC2CCCCC2)c([N+](=O)[O-])c1	-19.9% (inactive)
CCCCNC(=O)C1CCC(CNS(=O)(=O)c2ccc(NC(C)=O)cc2)CC1 (stereo not given)	-15.8% (inactive)
Cc1cccc(OCC(O)CN2CCN(CCN3C(=O)c4cccc5cccc(c45)C3=O)CC2)c1C (stereo not given)	38.1% (active)
CC(=O)c1ccc(-c2nnc(CCC(=O)N(C)Cc3cnc4ccccn34)o2)s1	10.1% (inactive)
C/C(=N\NC(=O)NC1CCCCC1)c1ccc(OC(F)F)cc1OC(F)F	-17% (inactive)
O=C1CC(c2cccc(Cl)c2)CC(O)=C1C=Nc1ccccc1 (stereo not given)	-11.9% (inactive)
COc1ccc2[nH]c(=S)cc(C)c2c1	-18.7% (inactive)
C=CCNC(=O)/C=C/c1ccc(C(C)C)cc1	9.4% (inactive)
COCCn1nnnc1C(c1ccccc1Cl)N1CCN(c2ccccc2OC)CC1 (stereo not given)	89.3% (active)
CCOc1ccc(NC(=O)CCC(=O)N/N=C/c2ccc([N+](=O)[O-])s2)cc1	19.1% (inactive)
Cc1cc(-c2nnc(CCC(=O)NC(c3ccccc3)c3ccccc3)o2)no1	-1.1% (inactive)
CC(=O)O[C@]1(C(C)=O)CC[C@H]2[C@@H]3C=C(C)C4=CC(=O)CC[C@]4(C)[C@H]3CC[C@@]21C	-14.5% (inactive) and 5.59% (inactive)
COc1ccccc1C(c1nnnn1C(C)(C)C)N1CCN(Cc2ccccc2)CC1 (stereo not given)	-17.5% (inactive)
Cc1noc(COc2ccccc2OCC(O)CNC(C)(C)C)n1 (stereo not given)	111% (active)
Cn1cnnc1SCC(=O)NNC(=O)COc1ccc(Br)cc1	-5.38% (inactive)
CCOC(=O)c1ccc(NC(=O)C2CC(=O)Nc3nc4ccccc4n32)cc1 (stereo not given)	2.63% (inactive)
COc1ccccc1N(C)S(=O)(=O)c1ccc(Cl)c(C(=O)N2CCC(C(N)=O)CC2)c1	29.7% (inactive)
O=c1oc(-c2ccco2)nc2sc3c(c12)CCCCC3	9.25% (inactive)
COc1ccccc1NC(=O)/C=C/C(=O)O	-17.3% (inactive)
